# Test results from PubChem BioAssay (NCATS).
# Records with an inconclusive call do not appear. Where a call stands in place of a potency, no number is given. A number with no mark means an inactive call. The source made the active and inactive calls. Calls come from the whole dose curve; as a rule, active = well fitted curve in the direction sought with a large enough effect; inconclusive = small, poorly fitted or top-dose-only effect, or another doubt; inactive = no such curve, though single readings can be large; an effect the other way counts as inactive or inconclusive. Bridge positions count the residues as written; N and C are the ends. Square brackets hold non-standard residues; d marks the D form. Peptide text beside a SMILES is read from it. * marks the point of attachment. Ileψ(thiazoline)Cys = CC[C@H](C)[C@H](N)C1=N[C@H](C(=O)*)CS1; d(aIle) = CC[C@H](C)[C@@H](N)C(=O)O; dOrn = NCCC[C@@H](N)C(=O)O
# Assays:
# [1] = target: ATP-dependent 6-phosphofructokinase (Trypanosoma brucei brucei) (UniProt O15648); test: qHTS Assay to Find Inhibitors of T. brucei phosphofructokinase: hit validation (AID 492961);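 note: luminescence reports ADP formed as PFK phosphorylates fructose-6-phosphate with ATP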
# Method in brief: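 Reaction: 0.1 M triethanolamine pH 8.0, 5 mM MgCl2, F6P 0.5 mM, ATP 0.1 mM, PFK 1.25 nM, 45 min RT. Read-out: ADP-Glo luminescence. Analysis: concentration-response fits, classed by r2 and efficacy.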
# [2] = target: Ubiquitin carboxyl-terminal hydrolase 1 (Homo sapiens) (UniProt O94782); test: Inhibitors of USP1/UAF1: Pilot qHTS (AID 504865);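 note: rhodamine fluorescence freed from ubiquitin-rhodamine substrate followed over time; top concentration of the series differs between compounds; nearly all actives have a fitted effect of over 35% in size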
# Method in brief: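 Deubiquitinase activity followed as kinetic rhodamine fluorescence release from 150 nM Ub-Rho. 1 nM USP1/UAF1 with compound, after 15 min room-temperature preincubation, in HEPES pH 7.8 buffer containing TCEP, EDTA, BSA and Tween-20.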
# [3] = target: Luciferin 4-monooxygenase (Photinus pyralis) (UniProt P08659); test: Biochemical firefly luciferase enzyme assay for NPC (AID 624030);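 note: purified P. pyralis luciferase at 10 nM with luciferin and ATP substrate; nearly all actives have a fitted effect of over 70% in size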
# Method in brief: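 Counter-screen for direct inhibition of the luciferase enzyme by approved-drug library compounds, run at 10 nM enzyme in 50 mM Tris acetate (final). Luminescence was read within 5 min of enzyme-buffer addition and normalized to PTC124 versus DMSO (0%).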
# [4] = qHTS profiling for inhibitors of Plasmodium falciparum proliferation (AID 504749); note: potency is the fitted concentration of half-maximal effect; for all read-outs here: nearly all actives have a fitted effect of over 60% in size; details: P. falciparum in erythrocytes, SYBR Green DNA, 72 h; for activity, negative = inhibition: at 28.7 µM (top of the series)
# Method in brief: (§1)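 Parasite proliferation within erythrocytes, 72 h exposure. Endpoint: SYBR Green I fluorescence after overnight lysis at room temperature. Controls: 0.29 uM artemisinin, DMSO.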
# [5] = tested on: ATS189; test: as above; details: P. falciparum in erythrocytes, SYBR Green DNA, 72 h; series mostly up to 28.7 µM
# Method in brief: as §1
# [6] = tested on: C2A; test: as above; details: P. falciparum in erythrocytes, SYBR Green DNA, 72 h; series mostly up to 28.7 µM
# Method in brief: as §1
# [7] = tested on: CP191; test: as above; details: P. falciparum in erythrocytes, SYBR Green DNA, 72 h; series mostly up to 28.7 µM
# Method in brief: as §1
# [8] = tested on: CP192; test: as above; details: P. falciparum in erythrocytes, SYBR Green DNA, 72 h; series mostly up to 28.7 µM
# Method in brief: as §1
# [9] = tested on: CP201; test: as above; details: P. falciparum in erythrocytes, SYBR Green DNA, 72 h; series mostly up to 28.7 µM
# Method in brief: as §1
# [10] = tested on: CP215; test: as above; details: P. falciparum in erythrocytes, SYBR Green DNA, 72 h; series mostly up to 28.7 µM
# Method in brief: as §1
# [11] = tested on: CP237; test: as above; details: P. falciparum in erythrocytes, SYBR Green DNA, 72 h; series mostly up to 28.7 µM
# Method in brief: as §1
# [12] = tested on: CP238; test: as above; details: P. falciparum in erythrocytes, SYBR Green DNA, 72 h; series mostly up to 28.7 µM
# Method in brief: as §1
# [13] = tested on: CP268; test: as above; details: P. falciparum in erythrocytes, SYBR Green DNA, 72 h; series mostly up to 28.7 µM
# Method in brief: as §1
# [14] = tested on: CP269; test: as above; details: P. falciparum in erythrocytes, SYBR Green DNA, 72 h; series mostly up to 28.7 µM
# Method in brief: as §1
# [15] = tested on: CP286; test: as above; details: P. falciparum in erythrocytes, SYBR Green DNA, 72 h; series mostly up to 28.7 µM
# Method in brief: as §1
# [16] = tested on: CP325; test: as above; details: P. falciparum in erythrocytes, SYBR Green DNA, 72 h; series mostly up to 28.7 µM
# Method in brief: as §1
# [17] = tested on: CP329; test: as above; details: P. falciparum in erythrocytes, SYBR Green DNA, 72 h; series mostly up to 28.7 µM
# Method in brief: as §1
# [18] = tested on: FAB9; test: as above; details: P. falciparum in erythrocytes, SYBR Green DNA, 72 h; series mostly up to 28.7 µM
# Method in brief: as §1
# [19] = tested on: JCK; test: as above; details: P. falciparum in erythrocytes, SYBR Green DNA, 72 h; series mostly up to 28.7 µM
# Method in brief: as §1
# [20] = tested on: PC49; test: as above; details: P. falciparum in erythrocytes, SYBR Green DNA, 72 h; series mostly up to 28.7 µM
# Method in brief: as §1
# Luciferin 4-monooxygenase (Photinus pyralis), sequence (P08659 whole entry, looked up): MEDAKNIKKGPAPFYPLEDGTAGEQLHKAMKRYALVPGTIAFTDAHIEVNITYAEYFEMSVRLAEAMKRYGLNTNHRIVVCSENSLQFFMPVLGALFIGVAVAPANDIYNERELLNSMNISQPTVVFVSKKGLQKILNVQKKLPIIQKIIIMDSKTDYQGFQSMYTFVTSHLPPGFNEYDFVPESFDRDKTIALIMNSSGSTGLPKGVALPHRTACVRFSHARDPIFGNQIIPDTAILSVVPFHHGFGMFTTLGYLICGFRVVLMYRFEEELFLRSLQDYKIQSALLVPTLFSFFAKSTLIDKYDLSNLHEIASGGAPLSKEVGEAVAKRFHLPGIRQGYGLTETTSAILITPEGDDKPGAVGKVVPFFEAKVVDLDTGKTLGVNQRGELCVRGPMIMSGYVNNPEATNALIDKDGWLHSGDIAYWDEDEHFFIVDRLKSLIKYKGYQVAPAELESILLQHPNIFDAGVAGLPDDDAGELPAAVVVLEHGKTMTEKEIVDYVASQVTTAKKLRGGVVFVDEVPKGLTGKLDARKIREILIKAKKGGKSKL
# Ubiquitin carboxyl-terminal hydrolase 1 (Homo sapiens), sequence (O94782 whole entry, looked up): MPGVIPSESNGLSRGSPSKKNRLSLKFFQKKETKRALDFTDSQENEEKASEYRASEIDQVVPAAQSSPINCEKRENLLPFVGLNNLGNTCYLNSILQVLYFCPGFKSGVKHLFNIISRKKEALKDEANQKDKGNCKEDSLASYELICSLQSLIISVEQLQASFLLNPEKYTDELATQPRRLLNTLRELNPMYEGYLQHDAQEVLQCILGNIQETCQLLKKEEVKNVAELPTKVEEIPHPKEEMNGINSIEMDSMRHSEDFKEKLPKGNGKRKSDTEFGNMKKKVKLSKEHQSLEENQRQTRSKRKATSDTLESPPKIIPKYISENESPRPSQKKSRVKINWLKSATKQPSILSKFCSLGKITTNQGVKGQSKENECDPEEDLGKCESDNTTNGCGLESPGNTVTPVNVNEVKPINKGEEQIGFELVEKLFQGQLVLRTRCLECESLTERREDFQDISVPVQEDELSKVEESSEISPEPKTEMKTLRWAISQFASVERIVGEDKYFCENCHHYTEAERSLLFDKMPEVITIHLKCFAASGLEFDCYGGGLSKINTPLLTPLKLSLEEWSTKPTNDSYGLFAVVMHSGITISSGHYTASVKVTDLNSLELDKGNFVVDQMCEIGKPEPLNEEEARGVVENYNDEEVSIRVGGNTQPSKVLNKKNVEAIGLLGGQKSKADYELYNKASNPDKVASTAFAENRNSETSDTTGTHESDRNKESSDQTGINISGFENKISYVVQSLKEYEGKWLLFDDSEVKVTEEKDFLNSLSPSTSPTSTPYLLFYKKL
# ATP-dependent 6-phosphofructokinase (Trypanosoma brucei brucei), sequence (O15648 whole entry, looked up): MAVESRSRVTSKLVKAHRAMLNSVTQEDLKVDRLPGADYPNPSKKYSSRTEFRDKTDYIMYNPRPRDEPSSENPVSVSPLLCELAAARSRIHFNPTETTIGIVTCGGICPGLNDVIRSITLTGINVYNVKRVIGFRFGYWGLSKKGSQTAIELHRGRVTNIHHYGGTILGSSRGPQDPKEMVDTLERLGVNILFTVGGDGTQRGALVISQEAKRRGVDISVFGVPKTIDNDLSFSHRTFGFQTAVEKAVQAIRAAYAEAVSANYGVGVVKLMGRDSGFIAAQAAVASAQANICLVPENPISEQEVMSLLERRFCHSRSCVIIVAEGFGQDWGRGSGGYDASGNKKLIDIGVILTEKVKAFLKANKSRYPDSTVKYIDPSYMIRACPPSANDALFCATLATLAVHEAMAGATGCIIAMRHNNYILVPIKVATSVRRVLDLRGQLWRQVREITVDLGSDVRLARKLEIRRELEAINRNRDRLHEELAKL
smiles,measurement,setting,value
OCC(O)[C@H]1O[C@@H]2O[C@H](C(Cl)(Cl)Cl)O[C@@H]2[C@H]1O (stereo not given in full),outcome,[1],inactive
same,Potency,[2],inactive
same,Potency,[3],inactive
same,"activity, negative = inhibition",[4]; parasite line A,8.92%
same,"activity, negative = inhibition",[4]; parasite line B,3.35%
same,Potency,[5],inactive
same,Potency,[6],inactive
same,Potency,[7],inactive
same,Potency,[8],inactive
same,Potency,[9],inactive
same,Potency,[10],inactive
same,Potency,[11],inactive
same,Potency,[12],inactive
same,Potency,[13],inactive
same,Potency,[14],inactive
same,Potency,[15],inactive
same,Potency,[16],inactive
same,Potency,[17],inactive
same,Potency,[18],inactive
same,Potency,[19],inactive
same,Potency,[20],inactive
COC(C(=O)C(O)C(C)O)C1Cc2cc3cc(OC4CC(OC5CC(O)C(OC)C(C)O5)C(OC(C)=O)C(C)O4)c(C)c(O)c3c(O)c2C(=O)C1OC1CC(OC2CC(OC3CC(C)(O)C(OC(C)=O)C(C)O3)C(O)C(C)O2)C(O)C(C)O1 (stereo not given),outcome,[1],inactive
same,Potency,[3],inactive
same,Potency,[4]; parasite line A,708 nM (active)
same,Potency,[4]; parasite line B,1410 nM (active)
same,Potency,[5],1410 nM (active)
same,Potency,[6],1780 nM (active)
same,Potency,[7],1780 nM (active)
same,Potency,[8],4260 nM (active)
same,Potency,[9],15100 nM (active)
same,Potency,[10],4260 nM (active)
same,Potency,[11],89.1 nM (active)
same,Potency,[12],1260 nM (active)
same,Potency,[13],1900 nM (active)
same,Potency,[14],1900 nM (active)
same,Potency,[15],100 nM (active)
same,Potency,[16],3380 nM (active)
same,Potency,[17],3380 nM (active)
same,Potency,[18],2000 nM (active)
same,Potency,[19],3980 nM (active)
same,Potency,[20],2820 nM (active)
CCC/C=C/C=C/C(=O)OC1/C(=C/C(=O)OC)CC2CC(C(C)O)OC(=O)CC(O)CC3CC(OC(C)=O)C(C)(C)C(O)(CC4C/C(=C/C(=O)OC)CC(/C=C\C(C)(C)C1(O)O2)O4)O3 (stereo not given),outcome,[1],inactive
same,Potency,[3],inactive
same,Potency,[4]; parasite line A,1580 nM (active)
same,Potency,[4]; parasite line B,1780 nM (active)
same,Potency,[5],891 nM (active)
same,Potency,[6],1260 nM (active)
same,Potency,[7],1120 nM (active)
same,Potency,[10],1690 nM (active)
same,Potency,[11],2820 nM (active)
same,Potency,[12],1000 nM (active)
same,Potency,[13],1350 nM (active)
same,Potency,[14],1510 nM (active)
same,Potency,[15],2240 nM (active)
same,Potency,[17],1900 nM (active)
same,Potency,[18],2240 nM (active)
same,Potency,[19],3160 nM (active)
same,Potency,[20],1260 nM (active)
CNCC(=O)NC(CCCN=C(N)N)C(=O)NC(C(=O)NC(Cc1ccc(O)cc1)C(=O)NC(C(=O)NC(Cc1cnc[nH]1)C(=O)N1CCCC1C(=O)NC(C)C(=O)O)C(C)C)C(C)C (stereo not given),outcome,[1],inactive
CC(C)CC(NC(=O)C(COC(C)(C)C)NC(=O)C(Cc1ccc(O)cc1)NC(=O)C(CO)NC(=O)C(Cc1c[nH]c2ccccc12)NC(=O)C(Cc1cnc[nH]1)NC(=O)C1CCC(=O)N1)C(=O)NC(CCCN=C(N)N)C(=O)N1CCCC1C(=O)NNC(N)=O (stereo not given),outcome,[1],inactive
C#CCN1CC(=O)N(COC(=O)[C@@H]2[C@@H](C=C(C)C)C2(C)C)C1=O,outcome,[1],inactive
same,Potency,[3],inactive
same,"activity, negative = inhibition",[4]; parasite line A,4.89%
same,"activity, negative = inhibition",[4]; parasite line B,10.9%
same,Potency,[5],inactive
same,Potency,[6],inactive
same,Potency,[7],inactive
same,Potency,[8],inactive
same,Potency,[9],inactive
same,Potency,[11],inactive
same,Potency,[12],inactive
same,Potency,[13],inactive
same,Potency,[14],inactive
same,Potency,[15],inactive
same,Potency,[16],inactive
same,Potency,[17],inactive
same,Potency,[18],inactive
same,Potency,[19],inactive
same,Potency,[20],inactive
CC1OC(O[C@H]2C[C@@H](O)[C@]3(CO)[C@@H]4C(CC[C@]3(O)C2)[C@@]2(O)CC[C@H](C3=CC(=O)OC3)[C@@]2(C)C[C@H]4O)C(O)C(O)C1O (stereo not given in full),outcome,[1],inactive
same,Potency,[2],inactive
same,Potency,[3],inactive
same,"activity, negative = inhibition",[4]; parasite line A,-8.52%
same,"activity, negative = inhibition",[4]; parasite line B,-0.0666%
same,Potency,[5],inactive
same,Potency,[6],inactive
same,Potency,[7],inactive
same,Potency,[8],inactive
same,Potency,[9],inactive
same,Potency,[10],inactive
same,Potency,[11],inactive
same,Potency,[12],inactive
same,Potency,[13],inactive
same,Potency,[14],inactive
same,Potency,[15],inactive
same,Potency,[16],inactive
same,Potency,[17],inactive
same,Potency,[18],inactive
same,Potency,[19],inactive
same,Potency,[20],inactive
CCCN1CCCC2Cc3nc(N)ncc3CC21 (stereo not given),outcome,[1],inactive
same,Potency,[2],inactive
same,Potency,[3],inactive
same,"activity, negative = inhibition",[4]; parasite line A,2.28%
same,"activity, negative = inhibition",[4]; parasite line B,5.03%
same,Potency,[5],inactive
same,Potency,[6],inactive
same,Potency,[7],inactive
same,Potency,[8],inactive
same,Potency,[9],inactive
same,Potency,[10],inactive
same,Potency,[11],inactive
same,Potency,[12],inactive
same,Potency,[13],inactive
same,Potency,[14],inactive
same,Potency,[15],inactive
same,Potency,[16],inactive
same,Potency,[17],inactive
same,Potency,[18],inactive
same,Potency,[19],inactive
same,Potency,[20],inactive
CC(=O)[C@H]1CC[C@H]2C3CC[C@H]4C[C@H](O)CC[C@]4(C)C3CC[C@]12C (stereo not given in full),outcome,[1],inactive
same,Potency,[2],inactive
same,Potency,[3],inactive
same,"activity, negative = inhibition",[4]; parasite line A,-11.3%
same,"activity, negative = inhibition",[4]; parasite line B,2.02%
same,Potency,[5],inactive
same,Potency,[6],inactive
same,Potency,[7],inactive
same,Potency,[8],inactive
same,Potency,[9],inactive
same,Potency,[10],inactive
same,Potency,[11],inactive
same,Potency,[12],inactive
same,Potency,[13],inactive
same,Potency,[14],inactive
same,Potency,[15],inactive
same,Potency,[16],inactive
same,Potency,[17],inactive
same,Potency,[18],inactive
same,Potency,[19],inactive
same,Potency,[20],inactive
CC(=O)Oc1ccc2c3c1OC1[C@@H](OC(C)=O)C=C[C@H]4[C@H](C2)N(C)CC[C@]314 (stereo not given in full),outcome,[1],inactive
same,Potency,[2],inactive
same,Potency,[3],inactive
same,"activity, negative = inhibition",[4]; parasite line A,15.5%
same,"activity, negative = inhibition",[4]; parasite line B,9.45%
same,Potency,[5],inactive
same,Potency,[6],inactive
same,Potency,[7],inactive
same,Potency,[8],inactive
same,Potency,[9],inactive
same,Potency,[10],inactive
same,Potency,[11],inactive
same,Potency,[12],inactive
same,Potency,[13],inactive
same,Potency,[14],inactive
same,Potency,[15],inactive
same,Potency,[16],inactive
same,Potency,[17],inactive
same,Potency,[18],inactive
same,Potency,[19],inactive
same,Potency,[20],inactive
CCOC(=O)/C=C(C)/C=C/CC(C)CCCC(C)C (stereo not given),outcome,[1],inactive
same,Potency,[2],inactive
same,Potency,[3],inactive
same,"activity, negative = inhibition",[4]; parasite line A,-0.0375%
same,"activity, negative = inhibition",[4]; parasite line B,8.06%
same,Potency,[5],inactive
same,Potency,[6],inactive
same,Potency,[7],inactive
same,Potency,[8],inactive
same,Potency,[9],inactive
same,Potency,[10],inactive
same,Potency,[11],inactive
same,Potency,[12],inactive
same,Potency,[13],inactive
same,Potency,[14],inactive
same,Potency,[15],inactive
same,Potency,[16],inactive
same,Potency,[17],inactive
same,Potency,[18],inactive
same,Potency,[19],inactive
same,Potency,[20],inactive
CC[C@H](C)[C@H](N)C1=N[C@H](C(=O)N[C@@H](CC(C)C)C(=O)N[C@@H](CCC(=O)O)C(=O)N[C@@H](C(=O)N[C@H]2CCCCNC(=O)[C@@H](CC(N)=O)NC(=O)[C@@H](CC(=O)O)NC(=O)[C@@H](Cc3cnc[nH]3)NC(=O)[C@@H](Cc3ccccc3)NC(=O)[C@@H]([C@@H](C)CC)NC(=O)[C@@H](CCCN)NC2=O)[C@@H](C)CC)CS1 ({Ileψ(thiazoline)Cys}-LE[d(aIle)]K[dOrn][d(aIle)][dF][dH][dD][dN]; lactam 4-C),outcome,[1],inactive
